# Assay results: ChEMBL document CHEMBL1157539, “Thousands of chemical starting points for antimalarial lead identification” (Nature, 2010)
# Experiments:
# Format in all cases: functional
# [1] = system: Plasmodium falciparum; test: GSK_TCMDC: Inhibition of Plasmodium falciparum 3D7 in whole red blood cells, using parasite LDH activity as an index of growth. Test compounds present at 2uM
# [2] = system: Plasmodium falciparum; test: GSK_TCMDC: Inhibition of Plasmodium falciparum Dd2 in whole red blood cells, using parasite LDH activity as an index of growth. Test compounds present at 2uM
# [3] = system: HepG2; test: GSK_TCMDC: Percent inhibition of human HepG2 cell line. Test compounds present at 10uM.
Structure (SMILES),Inhibition [1],Inhibition [2],Inhibition [3]
O=C(Nc1ccc(Cl)cc1)c1ccc(CN2CCCN(Cc3cccc(Cl)c3)CC2)cc1.O=C(O)C(F)(F)F,96%,15%,53%
O=C(Nc1ccc(F)cc1F)NC1CCN(CCCCCNC(=O)C2CC2c2ccc(Cl)c(Cl)c2)CC1 (stereo not given),100%,32%,41%
CC(C)(C)C1CC(=O)CC2C(=O)N(C3CCCCC3)C(=O)C21 (stereo not given),97%,27%,0%
COc1cccc(-c2nn(C)c3sc(C(=O)Nc4cccnc4)cc23)c1,86%,34%,1%
CCCC[C@H](NC(=O)O[C@H](COc1ccc(OCc2ccccc2)cc1)C(C)(C)C)C(=O)C(=O)Nc1cc[nH]n1,88%,71%,21%
COc1cc(F)c2ncc(Cl)c([C@@H](O)CN3CCC(NCc4cc5c(cn4)OCCO5)CC3)c2c1.Cl,100%,100%,11%
CCN(CC)CCN(Cc1ccc(-c2ccc(C(F)(F)F)cc2)cc1)C(=O)Cn1c(CCc2cccc(F)c2F)nc(=O)c2ccc(F)cc21.O=C(O)C(O)C(O)C(=O)O,98%,41%,14%
Cc1cc(OCc2ccccc2)c(OCc2ccccc2)cc1C(O)CN(C)Cc1ccccc1.Cl (stereo not given),96%,87%,14%
CC[C@H](C)[C@H](NC(=O)[C@H](CC1CCCCC1)[C@H](CC)N(O)C=O)C(=O)Nc1ccccn1,96%,95%,14%
CCOC(=O)c1ccc(NC(=O)Nc2ccc(-c3cccc(-c4nc5cc(F)ccc5[nH]4)c3)cc2)cc1,100%,100%,98%
